This note sets out measurements from PubChem BioAssay.

A short description of experiment [1]: inhibitors of TNFa-induced NFkB p65 translocation, primary screen, imaging, HUVEC, MLSMR starter and 10KST1 sets (AID 438;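 active = inhibition above 20% together with a positive visual image hit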;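 also: compound added about 3h40 before a 20 min TNFalpha stimulation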;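 as to inhibition: signal is the nuclear over cytoplasmic p65 intensity ratio per well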). The note with it: HUVEC TNFa-induced p65 nuclear translocation; cell count: measured here: nuclei count (cytotoxicity indicator), at 2.08 µM; inhibition: at 2 µM, stronger effect = higher value, 0% TNFa-plus-vehicle, 100% no-TNFa wells.
A short description of experiment [2]: reduction of polyQ htt aggregates in cells – imaging, exon1htt(103Q)mCFP cells, high-content imaging, primary screen (AID 483;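 active = visual image review flags a hit and inhibition of aggregation exceeds 20%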;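 also: compound exposure lasted 3 days before fixation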;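 as to nuclei count: percent of the per-plate median nuclei count of sample wells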). As to conditions: exon1htt(103Q)mCFP cell line, aggregate imaging, at 2 µM; inhibition of aggregation: stronger effect = higher value; nuclei count: measured here: cell count, toxicity.
Experiment [3] in a line: endothelial E-selectin expression blockers – imaging, HUVEC, immunofluorescence, MLSMR starter and 10KST1 sets, primary screen (AID 487;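 active = visually confirmed hit in the image check and inhibition above 20%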;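 as to inhibition: signal is fraction of cell area covered by stained E-selectin grains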;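 as to nuclei count: 100% = median nuclei count of all wells on the same plate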). As to conditions: HUVEC TNFalpha-induced E-selectin immunofluorescence imaging, at 2 µM; inhibition: stronger effect = higher value; nuclei count: measured here: cell number, toxicity.
A short description of experiment [4]: Primary imaging screen for DUSP6 inhibitors that restore phospho-Erk in transfected HeLa cells, chemical complementation (AID 609;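 active = compounds giving at least 50% inhibition in the cell-based MKP-3 phosphatase rescue imaging test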;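 as to inhibition: phospho-Erk level distribution per well compared with pooled transfected vehicle control wells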). As to conditions: HeLa MKP-3 transfected, phospho-Erk imaging KS statistic, at 10 µM, cells stimulated with TPA for 15 min.
The target of experiment [5] is Dual specificity protein phosphatase 6 (Homo sapiens) (UniProt Q16828). Described as above. The note with it: HeLa MKP-3 transfected, phospho-Erk imaging KS statistic; at 10 µM; stronger effect = higher value; cells stimulated with TPA for 15 min.
Sequence of Dual specificity protein phosphatase 6 (Homo sapiens) (Q16828 whole entry, looked up): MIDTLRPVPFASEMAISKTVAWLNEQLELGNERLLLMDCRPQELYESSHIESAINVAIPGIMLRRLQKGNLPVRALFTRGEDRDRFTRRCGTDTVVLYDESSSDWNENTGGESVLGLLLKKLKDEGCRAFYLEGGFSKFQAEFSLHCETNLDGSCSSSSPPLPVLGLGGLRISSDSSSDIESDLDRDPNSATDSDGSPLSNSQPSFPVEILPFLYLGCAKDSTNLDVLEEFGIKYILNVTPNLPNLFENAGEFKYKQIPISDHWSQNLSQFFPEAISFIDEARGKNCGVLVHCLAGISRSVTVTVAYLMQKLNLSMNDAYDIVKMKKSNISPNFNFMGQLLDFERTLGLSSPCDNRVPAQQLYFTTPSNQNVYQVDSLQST
Experiment [6] deals with Voltage-gated potassium channel subunit beta-2 (Rattus norvegicus) (UniProt P62483). As to the kind of experiment: inhibitors of rat Kvbeta2 reductase activity – biochemical, NADPH fluorescence, primary screen (AID 622;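 active = fluorescence slope higher than the sample average by over 3 SD, cut at about -0.22 in these data, passing the limit was not always enough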;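 also: slope of raw intensity against log time taken from 70 to 1610 s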). The note with it: recombinant KvBeta, 4-cyanobenzaldehyde reduction, at 10 µM, stronger effect = higher value.
Sequence of Voltage-gated potassium channel subunit beta-2 (Rattus norvegicus) (P62483 whole entry, looked up): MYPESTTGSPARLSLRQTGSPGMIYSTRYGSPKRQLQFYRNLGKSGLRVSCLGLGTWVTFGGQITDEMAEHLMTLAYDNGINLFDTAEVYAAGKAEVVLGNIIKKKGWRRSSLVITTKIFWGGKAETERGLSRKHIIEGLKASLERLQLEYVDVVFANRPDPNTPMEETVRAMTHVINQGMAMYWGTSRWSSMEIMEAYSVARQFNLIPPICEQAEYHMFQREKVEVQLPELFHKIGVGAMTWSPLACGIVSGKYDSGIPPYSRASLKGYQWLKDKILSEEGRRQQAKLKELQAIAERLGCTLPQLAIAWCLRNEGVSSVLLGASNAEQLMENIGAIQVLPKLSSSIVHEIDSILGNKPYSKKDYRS
Experiment [7] has the same target. As to the kind of experiment: enhancers of rat Kvbeta2 NADPH turnover – biochemical, NADPH fluorescence, primary screen (AID 623;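 active = NADPH fluorescence slope more negative than the mean of all samples by about 3 SD, 99.7% confidence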;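 also: fluorescence intensity change per second fitted from 20 to 320 s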). The note with it: Recombinant KvBeta, NADPH fluorescence decrease slope, 10 min; at 10 µM; stronger effect = lower value.
Experiment [8] has as its target Alpha-2C adrenergic receptor (Homo sapiens) (UniProt P18825). Kind of experiment: compounds altering alpha2C-coupled GIRK flux – cell-based, HEK293 alpha2C/GIRK1/2, thallium flux, primary screen (AID 624;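 active = fluorescence slope after compound addition differing from the mean of all screened samples at 99.7% confidence, in either direction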;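 also: slope of fluorescence ratio to pre-addition baseline per second over 15 to 24 s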). As to conditions: thallium flux BTC fluorescence, at 10 µM, actives lie on both sides.
Experiment [9] can be described thus: inhibitors of larval lipid processing in zebrafish, primary screen, whole organism, PED6 fluorescence, gall bladder and intestine (AID 686;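 active = a full or partial loss of lipid-probe fluorescence in the fish gall bladder, intestine or both, judged by eye; inactive = no fluorescence loss, or compound toxic to the fish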;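 also: larvae 5 to 7 days old with five fish per well; signal comes from phospholipase A2 cleavage of quenched PED6 carried via bile; overnight exposure to compound and PED6 before scoring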). As to conditions: Zebrafish larvae PED6 lipid processing, fluorescence scoring; screened at 20 µM (by protocol).
A short description of experiment [10]: loss of swimming-algae plug formation – whole organism, Chlamydomonas reinhardtii, WT vs cilia-less mutant, absorbance, 96-well, primary screen (AID 463189).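 Also: 0% = wild type cc124 cells in DMSO and 100% = ciliumless bld1 mutant cells.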 The note with it: Chlamydomonas reinhardtii gravitaxis, OD600 absorbance, 2 days; at 10 µM; stronger effect = higher value.
Experiment [11] can be described thus: blockers of RIG-like receptor reporter activation – cell-based, Sendai virus stimulus, luciferase, 10K MLSCN set, TLR/RLR signaling modifier project, primary screen (AID 602276;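 active = inhibition at or above 50% at 10 µM; inactive = inhibition below 50%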;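 also: firefly luciferase from ISG56 promoter only with Renilla not read in this screen; 0% = Sendai virus plus DMSO and 100% = medium plus DMSO without virus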). The note with it: HEK293 RL24 IRF3 luciferase reporter, at 10 µM, stronger effect = higher value.
Experiment [12] is described as follows: TLR3 IRF3 reporter activation blockers – cell-based, poly I:C stimulus, luciferase, 10K MLSCN set, primary screen (AID 602277;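 active = inhibition of the reporter signal at or above 50%; inactive = inhibition below 50%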). As to conditions: HEK293-TLR3 RL24 IRF3 luciferase reporter, at 10 µM, stronger effect = higher value. (A reporter such as luciferase makes a cellular process visible.)
[13] abbreviates: measured here: cell density z-score.
Where [14] appears, read: measured here: nuclear c-Myc green intensity z-score.
[15] abbreviates: measured here: nuclear pErk red intensity z-score, stronger effect = higher value.

Molecules are shown by their SMILES. Where “and” joins values, the source holds several entries; their conditions need not be identical. Equal entries are not always repeated. Calls of active or inactive are those of the source.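 The calls were made as follows, unless noted: active = inhibition at or above 50% relative to wild type and mutant plate controls; inactive = inhibition below 50%.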

Sequence of Alpha-2C adrenergic receptor (Homo sapiens) (P18825 whole entry, looked up): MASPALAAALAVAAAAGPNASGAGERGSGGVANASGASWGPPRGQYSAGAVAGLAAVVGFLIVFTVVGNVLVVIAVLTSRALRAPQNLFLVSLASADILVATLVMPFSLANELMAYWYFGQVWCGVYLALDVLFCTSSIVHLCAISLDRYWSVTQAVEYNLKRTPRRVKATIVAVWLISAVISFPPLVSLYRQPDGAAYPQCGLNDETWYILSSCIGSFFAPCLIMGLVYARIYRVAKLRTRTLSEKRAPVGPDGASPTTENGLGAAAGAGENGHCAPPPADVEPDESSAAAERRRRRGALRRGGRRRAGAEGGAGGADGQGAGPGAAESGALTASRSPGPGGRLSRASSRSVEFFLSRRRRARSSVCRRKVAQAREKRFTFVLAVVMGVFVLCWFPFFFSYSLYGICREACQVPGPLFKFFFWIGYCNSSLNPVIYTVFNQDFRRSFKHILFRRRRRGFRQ

By inhibition is commonly meant the drop in the measured response relative to a control, in per cent. As to `CSc1ccccc1NC(=O)c1c(Br)cnn1C`, in experiment [1], the cell count was determined as 559. Moreover, the inhibition in experiment [1] was -4.3% (inactive); in experiment [3] it was 26.1% (inactive); in [5] it was -2.47% (inactive); in experiment [10] it was 4.29% (inactive); in experiment [11], 5.4% (inactive); in experiment [12], 4.72% (inactive). For the same compound, the inhibition of aggregation in [2] was 33.5% (active). Further, the nuclei count amounted to 58.2% in experiment [2] and 130% in experiment [3]. The z-score in experiment [4] (setting [13]) was -0.962; in experiment [4] (setting [14]), -0.8; in experiment [4] (setting [15]), 0.479. Also, the fluorescence slope in [6] is -0.453 (inactive). Further, the NADPH fluorescence slope in experiment [7] is -5.8e-06 (inactive). For the same compound, in experiment [8], the slope is 0.00569 (inactive). In addition, the compound was classed as inactive in experiment [9].

Turning to `COCCc1ccc(OCC(O)CNC(C)C)cc1` (stereo not given), the cell count in experiment [1] worked out at 534. The inhibition in experiment [1] was 1.4% (inactive); in experiment [3], -71.5% (inactive); in experiment [5], 8% (inactive); in [10], -6.24% (inactive) and 33.7% (inactive); in [11] it was 15.3% (inactive); in experiment [12], 32.2% (inactive). For the same compound, the inhibition of aggregation in experiment [2] is -4.4% (inactive). For the same compound, the nuclei count was found to be 85.7% in experiment [2] and 108% in [3]. Moreover, the z-score in [4] (setting [13]) is -1.75; in experiment [4] (setting [14]), 1.07; in experiment [4] (setting [15]) it was 0.0458. For the same compound, in experiment [6], the fluorescence slope is -0.46 (inactive). Besides, the NADPH fluorescence slope in experiment [7] was -3.7e-05 (inactive). For the same compound, the slope in experiment [8] is 0.00577 (inactive). Besides, the outcome in experiment [9] was inactive.

As to `NC(=O)OCC(COC(N)=O)c1ccccc1`, the cell count in [1] amounted to 615. For the same compound, the inhibition is -7.6% (inactive) in [1]; -22.5% (inactive) in experiment [3]; 3.45% (inactive) in experiment [5]; -4.89% (inactive) and -8.93% (inactive) in [10]; 17.5% (inactive) in [11]; 34.3% (inactive) in experiment [12]. In addition, the inhibition of aggregation in [2] is -2.4% (inactive). Also, the nuclei count in experiment [2] was found to be 114%; in experiment [3], 108%. In addition, the z-score in experiment [4] (setting [13]) is 1.02; in experiment [4] (setting [14]), -0.593; in experiment [4] (setting [15]) it was -0.701. In [6], the fluorescence slope is -0.44 (inactive). In experiment [7], the NADPH fluorescence slope was -3.1e-05 (inactive). In addition, the slope in experiment [8] was 0.00508 (inactive). For the same compound, the call in experiment [9] was inactive.

Turning to `C#CCN(C)Cc1ccccc1`, the cell count in [1] amounted to 613. The inhibition is -8.1% (inactive) in experiment [1]; -105% (inactive) in experiment [3]; 13.3% (inactive) in experiment [5]; -8.12% (inactive) and 10.4% (inactive) in experiment [10]; 18.7% (inactive) in experiment [11]; 42.3% (inactive) in [12]. Besides, in [2], the inhibition of aggregation is 11.2% (inactive). The nuclei count in experiment [2] is 96.3%; in [3] it was 135%. Also, the z-score in experiment [4] (setting [13]) is 1.46; in [4] (setting [14]), -0.921; in [4] (setting [15]) it was -1.15. The fluorescence slope in experiment [6] was -0.461 (inactive). In addition, the NADPH fluorescence slope in [7] is -3.5e-05 (inactive). The slope in experiment [8] is 0.00478 (inactive). For the same compound, the compound was called inactive in experiment [9].

On to `Cc1nnc2n(Cc3ccccc3)c(=O)c3c4c(sc3n12)COC(C(C)C)C4` (stereo not given), for which the cell count in experiment [1] is 511. Also, the inhibition in experiment [1] was 9.8% (inactive); in [3], -54.8% (inactive); in experiment [5], -1.12% (inactive); in experiment [10], 146% (active); in experiment [11], 11.6% (inactive); in [12], 3.4% (inactive). In addition, the inhibition of aggregation in [2] is 29.9% (inactive). The nuclei count in [2] was 80.8%; in experiment [3], 118%. For the same compound, the figures for the z-score in experiment [4] (setting [13]), in experiment [4] (setting [14]) and in experiment [4] (setting [15]) were 0.665, -0.394 and -1.52, respectively. The fluorescence slope in experiment [6] is -0.46 (inactive). Also, the NADPH fluorescence slope in [7] was -0.000365 (inactive). Moreover, the slope in experiment [8] is 0.00653 (inactive). The compound was classed as inactive in [9].
